Reference: PubChem BioAssay (NCI)
This is part of a sample that, as a whole, favours compounds with a hit. Of some 79,000 tested, about 15% had one in any assay. No stated cut-off is given here; in the data, active means growth inhibition above about 70%; inactive means the rest.

Legend:
[1] = NCI Yeast Anticancer Drug Screen. Data for the rad50 strain (AID 155);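 further: 0% = growth of vehicle-only cultures of the same strain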; conditions: S. cerevisiae rad50 strain growth inhibition; at 50.0 µM; hits give high values
How it was run: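 Relative growth inhibition (compound vs vehicle) was measured in yeast with a defined repair-gene alteration.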

[2] = NCI Yeast Anticancer Drug Screen. Data for the mec2-1 strain (AID 157); conditions: S. cerevisiae mec2-1 strain, at 50.0 µM, hits give high values
How it was run: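 Each compound was tested on mec2-1 yeast, a strain altered in DNA damage repair or cell cycle control. Growth inhibition is reported relative to vehicle.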

[3] = NCI Yeast Anticancer Drug Screen. Data for the sgs1 mgt1 strain (AID 161);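 further: 0% = growth of cultures given vehicle only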; conditions: S. cerevisiae sgs1 mgt1 strain, at 50.0 µM, hits give high values
How it was run: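 Test agents were incubated with a DNA-repair-mutant yeast strain. Growth was then read and compared against vehicle-treated controls.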

[4] = NCI Yeast Anticancer Drug Screen. Data for the cln2 rad14 strain (AID 165);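 further: 0% = growth equal to vehicle treated cultures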; conditions: S. cerevisiae cln2 rad14 strain, at 50.0 µM, hits give high values
How it was run: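 Test compounds were added to cln2 rad14 yeast cultures; inhibition of growth was then determined by comparison with vehicle treatment.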

[5] = NCI Yeast Anticancer Drug Screen. Data for the bub3 strain (AID 167); conditions: S. cerevisiae bub3 mutant strain, at 50.0 µM, hits give high values
How it was run: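 Screening used yeast with an engineered genetic alteration affecting cell cycle control. Compound-exposed cultures were compared with vehicle cultures, and reduced growth was taken as inhibition.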

[6] = NCI Yeast Anticancer Drug Screen. Data for the mlh1 rad18 strain (AID 175); conditions: S. cerevisiae mlh1 rad18 strain growth inhibition; at 50.0 µM; hits give high values
How it was run: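 Inhibition values reflect reduced growth of mutant yeast versus vehicle-treated controls following compound exposure; the mutations affect DNA damage repair.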

Measured: growth inhibition

CC(=S)NC(O)C(=O)c1ccccc1 (stereo not given)
inactive: [1] 9.85% | [2] 12.8% | [3] 45% | [4] 8.6% | [5] 45.2% | [6] 6.45%

O=[N+]([O-])c1ccccc1N=N/C(Cc1ccccc1)=N\Nc1ccccc1
inactive: [1] 10.8% | [2] 19.9% | [3] -8.25% | [4] 11.6% | [5] -12.6% | [6] -17.8%

Clc1cc(OCC23CC4CC(CC(C4)C2)C3)nc(OCC23CC4CC(CC(C4)C2)C3)n1
inactive: [1] -35.1% | [2] 4.6% | [3] -18.7% | [4] -4.8% | [5] 9% | [6] -13.4%

CC(C)NC(=O)OCc1c(COC(=O)NC(C)C)c(S(=O)c2ccccc2)n2c1CCC2 (stereo not given)
inactive: [1] 12.6% | [2] 5.3% | [3] 9.05% | [4] -27.1% | [5] 18.6% | [6] -6.4%

COC(=O)C12CC3CC(CC(C(=O)O)(C3)C1)C2
inactive: [1] -10.2% | [2] -7.95% | [3] -4.8% | [4] -3.2% | [5] -1.65% | [6] -14.8%

C=CCOC(=O)Oc1ccc(Cl)cc1
inactive: [1] 27.6% | [2] -13.9% | [3] 23.1% | [4] -0.85% | [5] -2.7% | [6] 28.6%

CCC(C)C(C)(O)CC (stereo not given)
inactive: [1] -2.6% | [2] -28.9% | [3] -21.8% | [4] 4.1% | [5] -8.8% | [6] -4.8%

CCOC(=O)C(CNCc1ccccc1)(c1ccccc1)c1ccccc1
inactive: [1] -6.5% | [2] -4.85% | [3] -23.9% | [4] -31.3% | [5] 9.95% | [6] 2.45%

COc1ccc2c(ccc[n+]2CC(=O)c2ccc(SC)cc2)c1
inactive: [1] 1.9% | [2] 12.3% | [3] 20.1% | [4] 21.4% | [5] 19.6% | [6] 0.75%

NC1CC1
inactive: [1] -8.4% | [2] -1.1% | [3] -4.6% | [4] -9.95% | [5] 11.6% | [6] -22.9%

CCC(CC)CC1CCCCC1=O (stereo not given)
inactive: [1] 1.3% | [2] -5.25% | [3] -6.25% | [4] 3.75% | [5] -20.6% | [6] -7.65%

CCOC(=O)C1SCCC1(C)O (stereo not given)
inactive: [1] 18.9% | [2] 21.7% | [3] 16.6% | [4] 16.8% | [5] 3.55% | [6] 12.7%

O=C1CSC(c2cccc(Cl)c2)N1CCN1C(=O)CSC1c1cccc(Cl)c1 (stereo not given)
inactive: [1] -14.6% | [2] 9% | [3] -2.55% | [4] -20.8% | [5] 2.75% | [6] -6.6%

C/C=C(\CC)C(C#N)(CC)C(=O)OCC (stereo not given)
inactive: [1] 20.9% | [2] -18.4% | [3] -7.5% | [4] -6.25% | [5] -30.3% | [6] -24.8%

Cc1ccc(N(C(=O)CC(=O)N/N=C/c2ccccc2O)C(=O)c2ccccc2)cc1
inactive: [1] -6.55% | [2] -16.8% | [3] -2.05% | [4] 8.2% | [5] -27.1% | [6] -10.8%

C[C@@H]1CN[C@@H](C)CN1
inactive: [1] -35.2% | [2] -30.3% | [3] -17.4% | [4] -8.25% | [5] -0.6% | [6] 3.8%

O=C1CSC(c2ccc([N+](=O)[O-])cc2)N1c1nc(-c2ccc3c(c2)CCCC3)cs1 (stereo not given)
inactive: [1] 32.1% | [2] 2.85% | [3] 21.1% | [4] 9.3% | [5] 1% | [6] 31.5%

CCCCOC(=O)CC(C(=O)OCCCC)N1CCNCC1 (stereo not given)
inactive: [1] -0.05% | [2] -9.95% | [3] -4.15% | [4] -50.6% | [5] -1.2% | [6] -3.1%

Cc1nc(NCCNCCO)nc2c1C(=O)Nc1ccccc1N2
inactive: [1] -43.9% | [2] -50.8% | [3] -7.65% | [4] -5.3% | [5] -3.9% | [6] -38.8%

O=C1NC(O)c2cccc([N+](=O)[O-])c2O1 (stereo not given)
inactive: [1] 19.4% | [2] 9.1% | [3] 15% | [4] 65.5% | [5] -14.8% | [6] 30.8%

NC1=NC(=O)C2(CCCCC2)S1
inactive: [1] -9.6% | [2] -4.8% | [3] -21.2% | [4] -47.6% | [5] -8% | [6] -24.6%

O=C(NC1C=Nc2ccc([N+](=O)[O-])cc2NC1=O)c1ccc(Cl)cc1 (stereo not given)
inactive: [1] 13.2% | [2] 7.8% | [3] 7.35% | [4] -18% | [5] -1.85% | [6] -8.5%

Cc1cc(C)c(C)c(CC(C)(COS(C)(=O)=O)COS(C)(=O)=O)c1C
inactive: [1] 8.6% | [2] 11% | [3] 27.1% | [4] 39.2% | [5] 5.85% | [6] 28.1%

N=C(N)SCc1cccc(-c2nc3ccccc3c(=O)o2)c1
inactive: [1] 22.2% | [2] 17.4% | [3] 7.9% | [4] 5.95% | [5] 20.8% | [6] 16.9%

Cc1ccsc1/C=N/Nc1cnccn1
inactive: [1] 11.1% | [2] 2.6% | [3] 17.3% | [4] 6.15% | [5] 0.4% | [6] 19.9%

c1ccc(C2(c3ccccc3)CCc3ccccc3O2)cc1
inactive: [1] 27.5% | [2] 15.6% | [3] 4.7% | [4] -40.5% | [5] -9.6% | [6] 31.9%

CN1C(=O)C2(C=CCCC2)c2ccccc21 (stereo not given)
inactive: [1] -10.5% | [2] -8.4% | [3] -0.7% | [4] -14.3% | [5] -0.5% | [6] -10.4%

CCCCCc1ccc2oc(=O)c3ccc(C)cc3c2c1O
inactive: [1] -9.7% | [2] 8.7% | [3] 16.2% | [4] -16.8% | [5] -25.3% | [6] -5.6%

COc1cc(CC2COC(=O)C2Cc2ccc(O)c(OC)c2)ccc1O (stereo not given)
inactive: [1] -4.85% | [2] 12.1% | [3] 0.35% | [4] -15.8% | [5] 22.4% | [6] 6.4%

CCOC(=O)NCC1(c2ccccc2)CCN(Cc2ccccc2)CC1
inactive: [1] -9.75% | [2] -17.6% | [3] -11.9% | [4] 1.35% | [5] -14.9% | [6] -1.7%

CC(=O)[CH-]C(=O)Nc1ccccc1.CC(=O)[CH-]C(=O)Nc1ccccc1.CC[O-].CC[O-].[Ti+4]
inactive: [1] -16.4% | [2] 14.3% | [3] 11.3% | [4] 21% | [5] 12.8% | [6] 12.7%

CCCCCCCc1ccccc1
inactive: [1] -13.1% | [2] -14.7% | [3] -19.6% | [4] 3.95% | [5] 20.2% | [6] -6.5%

CCc1ccc(/C=C/C(=O)C(C)CN(C)C)cc1 (stereo not given)
inactive: [1] -4.9% | [2] 26.1% | [3] -2.3% | [4] 22.1% | [5] 13.9% | [6] 9.85%

[O-][n+]1cc(N=Nc2ccc(Cl)cc2)nn1-c1ccc(Cl)cc1
inactive: [1] -11.6% | [2] -33.8% | [3] -8.5% | [4] 9.85% | [5] -1.1% | [6] -14.3%

COc1ccc(C(=O)C(C)CN2CCOCC2)cc1 (stereo not given)
inactive: [1] 68.1% | [2] 22.6% | [3] 40.5% | [4] 32.6% | [5] 52.8% | [6] 53.5%

CC1(C)C2(SCCS2)C(C)(C)C12SCCS2
inactive: [1] 22.9% | [2] 3.05% | [3] 17.9% | [4] 3.75% | [5] 11.4% | [6] 5.4%

C/C(=N\N)C1C(=O)c2ccccc2C1=O
inactive: [1] 6.1% | [2] 5.05% | [3] 13.7% | [4] 20.8% | [5] 8.8% | [6] 11.3%

CCCC(C)C(=O)OCCOC (stereo not given)
inactive: [1] 2.85% | [2] -5.3% | [3] -2.95% | [4] -19.1% | [5] 4.45% | [6] 0%

O=C(C=C1CCCCC1)c1ccccc1
inactive: [1] 12.9% | [2] -6.35% | [3] 7.45% | [4] -6.2% | [5] 2.9% | [6] 5.25%

[N-]=[N+]=NC[C@H]1OCO[C@H](CN=[N+]=[N-])[C@@H](OCCOCCCl)[C@@H]1OCCOCCCl
inactive: [1] -13.1% | [2] -23.4% | [3] -10.6% | [4] -21.1% | [5] -28.8% | [6] -15.8%
